The record followed here is the supplement of paper PMC6897291.

Counter-ions that a name gives are not always drawn.

The assay concerns U-2932. The assay is described as follows: growth inhibition by drug plus 177Lu-lilotomab satetraxetan (1 - RLU/untreated control) (fraction); higher = stronger inhibition. As to conditions: 1000 nM; time (day): 4; 177Lu-lilotomab satetraxetan 1 ug/ml. In short, it runs like this: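 RIVA or U-2932 cells were left untreated or pretreated for 18 h with a radiolabelled anti-CD37 antibody conjugate (~600 MBq/mg) at 0.5 µg/ml for RIVA or 1 µg/ml for U-2932. The cells were then washed and seeded at 3,000 cells/well on plates pre-printed with the Selleck Cambridge Cancer Compound library, dosed at 10/100 nM for RIVA and 10/1,000 nM for U-2932. From day 3, RealTime-Glo luminescence was read daily after 1 h at 37°C. Growth inhibition was taken as one minus RLU over the mean of the untreated no-drug wells, of which there were 48 per plate.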
Regarding `COc1ccc(S(=O)(=O)Nc2cccnc2Nc2ccc(O)cc2)cc1`, the “growth inhibition by drug plus 177Lu-lilotomab satetraxetan” value (“growth inhibition” below) came to 0.923. The value for `C[C@]12CCC(=O)C=C1CC[C@@H]1[C@@H]2[C@@H](O)C[C@@]2(C)[C@H]1CC[C@]2(O)C(=O)CO` [Hydrocortisone (Cortisol)] was 0.288. The value for `COc1cc(OC2CCN(C)CC2)ccc1Nc1ncc2c(n1)n(C1CCCC1)c(=O)n2C` was -0.0709; that for `Nc1nc(F)nc2c1ncn2[C@@H]1O[C@H](CO)[C@@H](O)[C@@H]1O` [Fludarabine (Fludara)] was 0.105. Under `Nc1nc(Nc2ccc(S(N)(=O)=O)cc2)nn1C(=O)c1c(F)cccc1F` stands 0.614. Regarding `Nc1ncn([C@@H]2O[C@H](CO)[C@@H](O)[C@H]2O)c(=O)n1` [Azacitidine (Vidaza)], the “growth inhibition” value was determined as 0.0405.

`COc1cc2nccc(Oc3ccc(NC(=O)NC4CC4)c(Cl)c3)c2cc1C(N)=O` [E7080 (Lenvatinib)]: the “growth inhibition” value came to 0.00296.

Turning to `Nc1ccn([C@@H]2O[C@H](CO)[C@@H](O)[C@@H]2O)c(=O)n1` [Cytarabine], the “growth inhibition” value stood at 0.801. For `Nc1cccc2c1C(=O)N(C1CCC(=O)NC1=O)C2=O` (stereo not drawn) [Pomalidomide], the “growth inhibition” value is 0.391. Under `CN(C)c1nc(N(C)C)nc(N(C)C)n1` [Altretamine (Hexalen)] stands -0.0503; under `Cc1[nH]c(/C=C2\C(=O)Nc3ccc(S(=O)(=O)N(C)c4cccc(Cl)c4)cc32)c(C)c1C(=O)N1CCN(C)CC1`, 0.0937.

On to `O=C(O[C@@H]1Cc2c(O)cc(O)cc2O[C@@H]1c1cc(O)c(O)c(O)c1)c1cc(O)c(O)c(O)c1` [(-)-Epigallocatechin gallate], for which the “growth inhibition” value turned out to be 0.036. For `CCc1c2c(nc3ccc(OC(=O)N4CCC(N5CCCCC5)CC4)cc13)-c1cc3c(c(=O)n1C2)COC(=O)[C@]3(O)CC` [Irinotecan HCl Trihydrate (Campto)], the “growth inhibition” value was found to be 0.928. As to `S=C(NCc1ccc2c(c1)OCO2)N1CCN(c2ncnc3c2oc2ccccc23)CC1` [Amuvatinib (MP-470)], the “growth inhibition” value came to 0.477. On to `COc1ccc2c3n(c(=NC(=O)c4cccnc4)nc2c1OC)CCN3`, for which the “growth inhibition” value was found to be 0.175. Consider `C#Cc1cccc(Nc2ncnc3cc(OCCOC)c(OCCOC)cc23)c1` [Erlotinib HCl], for which the “growth inhibition” value was found to be 0.704. Under `Cc1ccc(-c2cc(C(F)(F)F)nn2-c2ccc(S(N)(=O)=O)cc2)cc1` [Celecoxib] stands -0.0274; under `N#CC[C@H](C1CCCC1)n1cc(-c2ncnc3[nH]ccc23)cn1`, -0.0146. Consider `CCc1cncnc1N1CCN(Cc2nc3ccc(C(F)(F)F)cc3[nH]2)CC1`, for which the “growth inhibition” value is 0.086. Under `CCN(CC)C(=S)SSC(=S)N(CC)CC` [Disulfiram (Antabuse)] stands 0.983; under `CC(C)[C@H](C(=O)Nc1ccc(C(=O)NO)cc1)c1ccccc1`, 0.969; under `CC(=O)O[C@]1(C(C)=O)CC[C@H]2[C@@H]3C=C(C)C4=CC(=O)CC[C@]4(C)[C@H]3CC[C@@]21C` [Megestrol Acetate], 0.137. Under `COc1cc2ncnc(Nc3cccc(Br)c3)c2cc1OC` stands 0.0384. Take `N#Cc1ccc(C(c2ccc(C#N)cc2)n2cncn2)cc1` [Letrozole]: the “growth inhibition” value is -0.067. The value for `CC(=O)c1c(C)c2cnc(Nc3ccc(N4CCNCC4)cn3)nc2n(C2CCCC2)c1=O` was -0.00616; that for `COc1cccc2c1C(=O)c1c(O)c3c(c(O)c1C2=O)C[C@@](O)(C(=O)CO)C[C@@H]3O[C@H]1C[C@H](N)[C@H](O)[C@H](C)O1` [Doxorubicin (Adriamycin)] was 0.986. With `CC(C)(C)c1[nH]cnc1/C=c1\[nH]c(=O)/c(=C/c2ccccc2)[nH]c1=O` [NPI-2358 (Plinabulin)], the “growth inhibition” value worked out at 0.975. Under `COc1cc(Nc2ncc3c(n2)-c2ccc(Cl)cc2C(c2c(F)cccc2OC)=NC3)ccc1C(=O)O` [MLN8237 (Alisertib)] stands 0.278. For the molecule `O=c1[nH]cc(F)c(=O)[nH]1` [Adrucil (Fluorouracil)], the “growth inhibition” value was 0.0854. `CC(C)c1ccc(Cn2ccc3c4c(N)nc(NC5CC5)nc4ccc32)cc1`: the “growth inhibition” value was found to be 0.983. Regarding `CC/C(=C(\c1ccccc1)c1ccc(OCCN(C)C)cc1)c1ccccc1` [Tamoxifen Citrate (Nolvadex)], the “growth inhibition” value turned out to be 0.103.

For `Cn1cc(C2=C(c3ccc(Cl)cc3Cl)C(=O)NC2=O)c2ccccc21`, the “growth inhibition” value is 0.0592.

On to `c1ccc(-c2nn3c(c2-c2ccnc4cc(OCCN5CCOCC5)ccc24)CCC3)nc1`, for which the “growth inhibition” value was 0.0208.

Take `O=C(NCCS(=O)(=O)c1ccc(C(F)(F)F)cn1)c1ccc(Cl)cc1`: the “growth inhibition” value was determined as 0.0515. The value for `Cc1ccc(S(=O)(=O)C=CC#N)cc1` was 0.193; that for `CCC1=C[C@@H]2CN(C1)Cc1c([nH]c3ccccc13)[C@@](C(=O)OC)(c1cc3c(cc1OC)N(C)[C@H]1[C@@](O)(C(=O)OC)[C@H](OC(C)=O)[C@]4(CC)C=CCN5CC[C@]31[C@@H]54)C2` [Vinorelbine (Navelbine)] was 0.98.

`Cc1cc(Nc2cc(N3CCN(C)CC3)nc(/C=C/c3ccccc3)n2)n[nH]1`: the “growth inhibition” value turned out to be 0.00467. Regarding `CN(N=O)C(=O)N[C@@H](C=O)[C@@H](O)[C@H](O)[C@H](O)CO` [Streptozotocin (Zanosar)], the “growth inhibition” value was -0.0176.
